Assay results: paper PMC4336329 (PLoS ONE, 2015)
The campaign covered roughly 310,000 compounds. About 14,000 (4.5%) showed an effect of 50% or more. Effects have a minus sign here. The full list was thinned out, with strong results kept by preference.
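Also: peak tail current of the secondary pulse compared with the same well before compound.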

The compounds below were run against human ether-à-go-go-related gene (hERG) potassium channel (human, UniProt Q12809) (assay: primary screen, population patch clamp on CHO cells stably expressing hERG; higher = less effect of the substance).
Sequence of human ether-à-go-go-related gene (hERG) potassium channel (Q12809 whole entry, looked up): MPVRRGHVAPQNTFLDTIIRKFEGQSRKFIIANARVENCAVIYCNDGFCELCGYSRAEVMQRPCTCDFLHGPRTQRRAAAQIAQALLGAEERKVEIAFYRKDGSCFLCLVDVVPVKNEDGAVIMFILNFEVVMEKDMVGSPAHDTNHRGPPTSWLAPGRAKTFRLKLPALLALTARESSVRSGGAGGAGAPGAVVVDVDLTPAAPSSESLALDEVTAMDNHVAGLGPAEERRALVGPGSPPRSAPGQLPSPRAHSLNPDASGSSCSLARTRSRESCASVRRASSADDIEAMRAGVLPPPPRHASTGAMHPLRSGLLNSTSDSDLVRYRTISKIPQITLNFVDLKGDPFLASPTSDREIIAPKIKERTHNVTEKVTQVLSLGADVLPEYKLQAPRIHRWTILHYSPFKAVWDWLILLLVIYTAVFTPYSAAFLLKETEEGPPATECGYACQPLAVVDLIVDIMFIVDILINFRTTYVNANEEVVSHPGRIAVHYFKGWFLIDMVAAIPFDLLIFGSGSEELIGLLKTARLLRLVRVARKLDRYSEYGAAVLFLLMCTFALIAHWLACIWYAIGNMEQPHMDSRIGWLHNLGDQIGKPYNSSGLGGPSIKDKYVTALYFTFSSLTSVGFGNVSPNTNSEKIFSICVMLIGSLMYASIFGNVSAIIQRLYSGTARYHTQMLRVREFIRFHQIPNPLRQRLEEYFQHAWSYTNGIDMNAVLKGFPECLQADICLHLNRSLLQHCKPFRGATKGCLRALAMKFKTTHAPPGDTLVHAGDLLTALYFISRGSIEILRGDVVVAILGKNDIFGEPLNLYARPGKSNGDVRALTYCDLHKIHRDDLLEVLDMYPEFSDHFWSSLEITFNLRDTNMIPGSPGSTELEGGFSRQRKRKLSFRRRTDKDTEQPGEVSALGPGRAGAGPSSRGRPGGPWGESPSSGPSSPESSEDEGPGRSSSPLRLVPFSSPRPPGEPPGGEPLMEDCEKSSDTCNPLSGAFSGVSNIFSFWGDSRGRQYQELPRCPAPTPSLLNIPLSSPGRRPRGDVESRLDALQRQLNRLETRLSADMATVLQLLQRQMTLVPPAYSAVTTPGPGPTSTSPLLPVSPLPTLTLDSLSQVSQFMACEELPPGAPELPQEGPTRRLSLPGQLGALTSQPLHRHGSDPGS
In the case of `O=C1CC2(CCN(C(=O)c3ccc(Br)cc3)CC2)Oc2ccccc21`, the “hERG current change (%, negative = inhibition) at 10uM” value is reported as -73.5%. With `Cc1ccc(OCC(=O)NNC(=O)c2cc(C)[nH]n2)cc1` the “hERG current change (%, negative = inhibition) at 10uM” value was 24.6%. With `O=C(NC1CCCN(Cc2ccc(Cl)cc2)C1)c1cccc(F)c1` (stereo not shown) the “hERG current change (%, negative = inhibition) at 10uM” value was -61.3%. For `O=C(NCCCn1ccnc1)/C(=C/c1ccccc1)NC(=O)c1ccccc1`, the “hERG current change (%, negative = inhibition) at 10uM” value was -70.3%. With `COc1cccc(-n2cc(CNC(=O)C3CCC(=O)N(C4CC4)C3)cn2)c1` (stereo not shown) the “hERG current change (%, negative = inhibition) at 10uM” value was -11%. For `Cc1cc(C)nc(SCCn2c(N3CCCCC3)nc3c2c(=O)n(C)c(=O)n3C)n1`, the “hERG current change (%, negative = inhibition) at 10uM” value was -4.05%. With `O=c1c(NCCc2ccc(Cl)cc2)c(-c2ccccc2)c1=O` the “hERG current change (%, negative = inhibition) at 10uM” value was 5.81%. With `COc1cccc(NC(=O)NCCCN2CCN(c3ccc(F)cc3)CC2)c1` the “hERG current change (%, negative = inhibition) at 10uM” value was -73.2%. With `O=C(CSc1nnc2c(Cl)cc(C(F)(F)F)cn12)NCc1ccc(F)cc1` the “hERG current change (%, negative = inhibition) at 10uM” value was -4.27%. With `COc1ccc2[n-]c(S(=O)Cc3ncc(C)c(OC)c3C)nc2c1.COc1ccc2[n-]c(S(=O)Cc3ncc(C)c(OC)c3C)nc2c1.[Mg+2]` (stereo not drawn) [49665950] the “hERG current change (%, negative = inhibition) at 10uM” value was 16.3%. `CCn1c(CCNC(=O)c2ccc(OC)cc2)nnc1SCc1ccc(Cl)c(Cl)c1` was tested, and the “hERG current change (%, negative = inhibition) at 10uM” value was -61.8%. In the case of `COc1cc(NC(=O)c2ccc(F)cc2)c(OC)cc1Cl`, the “hERG current change (%, negative = inhibition) at 10uM” value is reported as 3%. With `Brc1c(CSc2nc3ccccc3s2)nc2ncccn12` the “hERG current change (%, negative = inhibition) at 10uM” value was -69.7%. In the case of `Cn1c(=O)[nH]c(=O)c2c1nc(NC1CCCC1)n2Cc1ccccc1`, the “hERG current change (%, negative = inhibition) at 10uM” value is reported as 15.8%. With `COc1ccc2[nH]c3c(c2c1)CCN[C@H]3C` the “hERG current change (%, negative = inhibition) at 10uM” value was -3.82%. `COc1cccc(N2CCN(C(=O)c3ccc(CS(=O)c4ccc(Cl)cc4)o3)CC2)c1` (stereo not shown) was tested, and the “hERG current change (%, negative = inhibition) at 10uM” value was -42%. For `O=C(CN(Cc1ccc(Cl)cc1)C(=O)c1csnn1)NCc1ccc(F)cc1`, the “hERG current change (%, negative = inhibition) at 10uM” value was -66.6%. For `COCCCNCCCOc1ccc(C(C)(C)c2ccccc2)cc1.O=C(O)C(=O)O`, the “hERG current change (%, negative = inhibition) at 10uM” value was -19.9%. For `Cc1ccc(C(=O)N2CCN(CCNC(=O)C(=O)NCc3ccc(Cl)cc3)CC2)cc1`, the “hERG current change (%, negative = inhibition) at 10uM” value was -74%. `Cc1ccc2[nH]c(=O)c(CN(CCCN3CCOCC3)C(=O)Nc3ccc(Cl)cc3)cc2c1` was tested, and the “hERG current change (%, negative = inhibition) at 10uM” value was -71.7%. In the case of `CN(C)CCn1c2c(c(SCC(=O)Nc3ccc4c(c3)OCCO4)nc1=O)CCCC2`, the “hERG current change (%, negative = inhibition) at 10uM” value is reported as -14.8%. For `COc1ccc(C(=O)NC(=S)NNC(=O)COc2ccccc2)cc1`, the “hERG current change (%, negative = inhibition) at 10uM” value was -2.47%. In the case of `COc1ccc(C2CC(c3cccs3)=NN2C(=O)CSc2nc(=O)n3ccccc3n2)cc1` (stereo not shown), the “hERG current change (%, negative = inhibition) at 10uM” value is reported as -57.5%. `CC(=O)N1CCOc2cc(S(=O)(=O)NCc3ccc(F)cc3)c(C)cc21` was tested, and the “hERG current change (%, negative = inhibition) at 10uM” value was -16.6%. With `CC1CCc2c(sc3ncnc(N4CCOCC4)c23)C1` (stereo not shown) the “hERG current change (%, negative = inhibition) at 10uM” value was -16.6%. In the case of `CCCCC(=O)Nc1ncc2c(n1)CC(C)(C)CC2=O`, the “hERG current change (%, negative = inhibition) at 10uM” value is reported as -5.63%. In the case of `CC(CCN1CCN(c2ccc(F)cc2)CC1)c1ccccc1` (stereo not shown), the “hERG current change (%, negative = inhibition) at 10uM” value is reported as -64.3%. With `CN(C(=O)CN1CC=C(c2ccccc2)CC1)c1c(N)n(Cc2ccccc2)c(=O)[nH]c1=O` the “hERG current change (%, negative = inhibition) at 10uM” value was 25.8%. For `COc1cccc(-c2cccc(NC(=O)C3CCN(Cc4ccon4)CC3)c2)c1`, the “hERG current change (%, negative = inhibition) at 10uM” value was -27.8%. `C=CCNC(=S)N1CCN(c2ncc3c(=O)c(C(=O)O)cn(CC)c3n2)CC1` was tested, and the “hERG current change (%, negative = inhibition) at 10uM” value was 2.8%. For `Br.COc1ccc(Nc2nc(-c3sc(NC(C)=O)nc3C)cs2)cc1`, the “hERG current change (%, negative = inhibition) at 10uM” value was 3.32%. `O=C(NNC(=O)c1ccc([N+](=O)[O-])cc1)c1ccc(Br)cc1` was tested, and the “hERG current change (%, negative = inhibition) at 10uM” value was 14.5%. With `Cc1ccc(Cn2ncc3c(N4CCN(c5ccc(C)cc5)CC4)ncnc32)cc1` the “hERG current change (%, negative = inhibition) at 10uM” value was 8.18%. In the case of `CNC(=O)COc1coc(CN2CCN(C(=O)c3ccco3)CC2)cc1=O`, the “hERG current change (%, negative = inhibition) at 10uM” value is reported as 7.13%. `O=C(CCCC(=O)N1CCN(c2ccccc2F)CC1)c1ccccc1` was tested, and the “hERG current change (%, negative = inhibition) at 10uM” value was -10.7%. With `CCOC(=O)c1ccc(NC(=S)N2CCN(CCN=CC3=C(O)CC(c4ccccc4)CC3=O)CC2)cc1` (stereo not shown) the “hERG current change (%, negative = inhibition) at 10uM” value was -19.9%. `Cc1ccc2cc(C#N)c(N3CCN(C(=O)c4ccccc4)CC3)nc2c1` was tested, and the “hERG current change (%, negative = inhibition) at 10uM” value was -67.1%. In the case of `O=C(COc1ccc(Cl)cc1)NC1CC1`, the “hERG current change (%, negative = inhibition) at 10uM” value is reported as 5.47%. For `CN(Cc1nc(-c2ccncc2)no1)S(=O)(=O)c1ccccc1`, the “hERG current change (%, negative = inhibition) at 10uM” value was 3.91%. `Cc1cc(C)c(NC(=O)COC(=O)CCn2c(C)csc2=O)c(C)c1` was tested, and the “hERG current change (%, negative = inhibition) at 10uM” value was -10.6%. `Cc1noc(C)c1C(=O)N1CCN(C(=O)c2sc3cc(Cl)ccc3c2Cl)CC1` was tested, and the “hERG current change (%, negative = inhibition) at 10uM” value was -47.4%. `O=C(NCCN1CCCC1=O)C1CCC(=O)N(CCc2cccc(F)c2)C1` (stereo not shown) was tested, and the “hERG current change (%, negative = inhibition) at 10uM” value was 9.49%. In the case of `COc1ccc(NC2CCCN(C(=O)CCc3scnc3C)C2)cc1` (stereo not shown), the “hERG current change (%, negative = inhibition) at 10uM” value is reported as 12.2%.
